Laboratory results reported in PubChem BioAssay (NCATS).
Records with an inconclusive call do not appear. Calls of active or inactive are those of the source. Calls come from the whole dose curve; as a rule, active = well fitted curve in the direction sought with a large enough effect; inconclusive = small, poorly fitted or top-dose-only effect, or another doubt; inactive = no such curve, though single readings can be large; an effect the other way counts as inactive or inconclusive.

Tests used:
[1] = qHTS of pediatric cancer cell lines to identify multiple opportunities for drug repurposing: Confirmatory screen for A673 cells (AID 1347110); note: nearly all actives have a fitted effect of over 65% in size; note: potency is the fitted concentration of half-maximal effect
Outline: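 Viability was read as ATP luminescence (CellTiter-Glo) after 48 h of compound exposure at 37 C in A673 cells seeded at 500-1,000/well. Titrations reached 46 uM final, with 11 points in the confirmatory screen. Concentration-response curves were fitted directly.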

[2] = qHTS of pediatric cancer cell lines to identify multiple opportunities for drug repurposing: Confirmatory screen for BT-12 cells (AID 1347112); note: nearly all actives have a fitted effect of over 55% in size; note: potency is the fitted concentration of half-maximal effect
Outline: (§1)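 Viability after 48 h compound treatment at 37C, 500-1,000 cells/well, read as ATP luminescence with CellTiter-Glo. Primary screens used 11-point (MIPE, 0.78 nM-46 µM) or 8-point (NPC, 0.59 nM-46 µM) final concentrations; follow-up screens used 11-point dilutions.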

[3] = qHTS of pediatric cancer cell lines to identify multiple opportunities for drug repurposing: Confirmatory screen for LAN-5 cells (AID 1347113); note: nearly all actives have a fitted effect of over 65% in size; note: potency is the fitted concentration of half-maximal effect
Outline: as §1

[4] = qHTS of pediatric cancer cell lines to identify multiple opportunities for drug repurposing: Confirmatory screen for NB-EBc1 cells (AID 1347115); note: nearly all actives have a fitted effect of over 45% in size; note: potency is the fitted concentration of half-maximal effect
Outline: as §1

[5] = qHTS of pediatric cancer cell lines to identify multiple opportunities for drug repurposing: Confirmatory screen for U-2 OS cells (AID 1347122); note: nearly all actives have a fitted effect of over 65% in size; note: potency is the fitted concentration of half-maximal effect
Outline: as §1

[6] = qHTS of pediatric cancer cell lines to identify multiple opportunities for drug repurposing: Confirmatory screen for Rh41 cells (AID 1347123); note: nearly all actives have a fitted effect of over 60% in size; note: potency is the fitted concentration of half-maximal effect
Outline: as §1

[7] = qHTS of pediatric cancer cell lines to identify multiple opportunities for drug repurposing: Confirmatory screen for RD cells (AID 1347124);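 note: cells exposed to compound for 48 h before viability readout; nearly all actives have a fitted effect of over 65% in size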; note: potency is the fitted concentration of half-maximal effect
Outline: as §1

[8] = qHTS of pediatric cancer cell lines to identify multiple opportunities for drug repurposing: Confirmatory screen for Rh18 cells (AID 1347125); note: nearly all actives have a fitted effect of over 55% in size; note: potency is the fitted concentration of half-maximal effect
Outline: as §1

[9] = qHTS of pediatric cancer cell lines to identify multiple opportunities for drug repurposing: Confirmatory screen for Rh30 cells (AID 1347126); note: nearly all actives have a fitted effect of over 55% in size; note: potency is the fitted concentration of half-maximal effect
Outline: as §1

[10] = qHTS of pediatric cancer cell lines to identify multiple opportunities for drug repurposing: Confirmatory screen for SK-N-SH cells (AID 1347129); note: nearly all actives have a fitted effect of over 60% in size; note: potency is the fitted concentration of half-maximal effect
Outline: as §1

[11] = qHTS of pediatric cancer cell lines to identify multiple opportunities for drug repurposing: Confirmatory screen for SK-N-MC cells (AID 1347111);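 note: potency is the fitted concentration of half-maximal effect; cells exposed to compound for 48 h before the readout; nearly all actives have a fitted effect of over 70% in size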
Outline: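 SK-N-MC cells at 500-1,000 cells/well in growth media were pre-incubated 5 h, then exposed to compounds at 11-point dilutions for 48 h at 37 degrees C, 5% CO2. Viability was read as CellTiter-Glo luminescence.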

[12] = qHTS of pediatric cancer cell lines to identify multiple opportunities for drug repurposing: Confirmatory screen for MG 63 (6-TG R) cells (AID 1347119); note: potency is the fitted concentration of half-maximal effect; nearly all actives have a fitted effect of over 55% in size
Outline: as §1

[13] = qHTS of pediatric cancer cell lines to identify multiple opportunities for drug repurposing: Confirmatory screen for control Hh wild type fibroblast cells (AID 1347121); note: nearly all actives have a fitted effect of over 70% in size; note: potency is the fitted concentration of half-maximal effect
Outline: as §1

[14] = qHTS of pediatric cancer cell lines to identify multiple opportunities for drug repurposing: Confirmatory screen for TC32 cells (AID 1347118)
Outline: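 Luminescent ATP read-out (CellTiter-Glo) of metabolically active TC32 cells after 48 h exposure. Concentration-response curves came from 11-point (MIPE, 0.78 nM–46 µM) or 8-point (NPC, 0.59 nM–46 µM) primary titrations; follow-up used 11 points.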

[15] = qHTS of pediatric cancer cell lines to identify multiple opportunities for drug repurposing: Confirmatory screen for OHS-50 cells (AID 1347128); note: potency is the fitted concentration of half-maximal effect
Outline: as §1

[16] = qHTS of pediatric cancer cell lines to identify multiple opportunities for drug repurposing: Confirmatory screen for SJ-GBM2 cells (AID 1347116); note: nearly all actives have a fitted effect of over 60% in size
Outline: (§2)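 Viability measured as metabolically active cells via CellTiter-Glo luminescence following 48 hours of compound exposure, 11-point dilutions in confirmatory testing. 500-1,000 cells/well plated 5 hours before dosing; controls were DMSO and 2.3 µM bortezomib.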

[17] = qHTS of pediatric cancer cell lines to identify multiple opportunities for drug repurposing: Confirmatory screen for BT-37 cells (AID 1347117); note: nearly all actives have a fitted effect of over 55% in size; note: potency is the fitted concentration of half-maximal effect
Outline: as §1

[18] = qHTS of pediatric cancer cell lines to identify multiple opportunities for drug repurposing: Confirmatory screen for DAOY cells (AID 1347114)
Outline: as §2

Measured: Potency

CN(C)CCN(C)C(=O)c1ccc(NC(=O)Nc2ccc(-c3nc(N4CCOCC4)c4ccn(CC(F)(F)F)c4n3)cc2)cc1
active: [1] 0.293 µM | [2] 18.5 µM | [3] 0.414 µM | [5] 3.69 µM | [6] 0.208 µM | [7] 0.928 µM | [8] 3.29 µM | [9] 0.369 µM | [10] 4.69 µM
inactive: [4]

O=c1[nH]nc(OCCCc2ccc(Cl)cc2)c(NCc2cccnc2)c1Br
active: [11] 16.5 µM | [4] 13.1 µM | [12] 5.22 µM | [13] 10.4 µM | [5] 7.37 µM | [6] 10.4 µM

CC[C@H](NC(=O)[C@H](C)NC)C(=O)N1C[C@@H](O)C[C@H]1Cc1c(-c2[nH]c3cc(F)ccc3c2C[C@H]2C[C@H](O)CN2C(=O)[C@H](CC)NC(=O)[C@H](C)NC)[nH]c2cc(F)ccc12
active: [1] 7.37 µM | [2] 18.5 µM | [14] 2.93 µM
inactive: [4] | [13] | [7] | [9] | [10]

CC1(COc2ccc3c(c2)ncn3-c2ccc3cccc(N4CCC(N)CC4)c3n2)COC1
inactive: [4] | [13] | [7] | [8]
active: [1] 7.37 µM | [5] 10.4 µM | [6] 8.27 µM | [10] 10.5 µM

Cc1csc(-c2nnc(Nc3ccc(Oc4ncccc4-c4ccnc(N)n4)cc3)c3ccccc23)c1
active: [1] 9.27 µM | [11] 0.0261 µM | [10] 6.62 µM
inactive: [13] | [7] | [8] | [9] | [15]

Nc1[nH]nc2nnc(-c3c(-c4ccccc4)nn4ccccc34)cc12
inactive: [6] | [10]
active: [1] 13.1 µM | [14] 16.5 µM | [8] 20.8 µM

O=C(c1ccc(F)c(F)c1Nc1ccc(I)cc1F)N1CC(O)([C@H]2CCCCN2)C1
inactive: [4] | [16] | [13]
active: [1] 26.1 µM | [5] 2.61 µM | [6] 14.7 µM

CCC(c1ccc(O)cc1)C(CC)c1ccc(O)cc1 (stereo not drawn)
active: [11] 9.27 µM | [17] 10.4 µM | [14] 3.69 µM | [12] 8.27 µM | [7] 10.4 µM
inactive: [1] | [13] | [5] | [10]

COC(=O)Nc1ccc(-c2nc(N3CCOCC3)c3cnn(C4CCN(C(=O)OC)CC4)c3n2)cc1
active: [1] 2.93 µM | [11] 4.65 µM | [3] 8.27 µM | [17] 3.69 µM | [14] 3.69 µM | [6] 2.61 µM | [15] 16.5 µM | [10] 4.18 µM

COc1cc2c(cc1OC)[C@@H]1Cc3ccc(OC)c(OC)c3CN1CC2
inactive: [1] | [13] | [5] | [10]

N#CC(=C1Nc2ccccc2S1)c1ccnc(OCc2ccc(CN3CCOCC3)cc2)n1
inactive: [3] | [4] | [13] | [5] | [6] | [7] | [8] | [9] | [10]

O=C1NC(=O)C(c2cnc3ccccn23)=C1c1cn2c3c(cccc13)CN(C(=O)N1CCOCC1)CC2
inactive: [13] | [5] | [7] | [8] | [9]
active: [11] 14.7 µM | [4] 2.93 µM | [17] 16.5 µM | [14] 4.65 µM | [6] 0.0185 µM | [15] 10.4 µM

Cc1nn(Cc2ccccc2Cl)c(C)c1CN(C)CC(O)COc1ccc(Cl)cc1 (stereo not drawn)
inactive: [4] | [16] | [13]
active: [18] 23.3 µM | [5] 18.5 µM

COc1cc2ncnc(Nc3cc(Br)c(O)c(Br)c3)c2cc1OC
inactive: [2] | [4] | [16] | [13] | [7] | [8] | [15]

C[C@H](c1ccc(F)cc1CCCC(=O)O)N(c1cc(F)ccc1F)S(=O)(=O)c1ccc(Cl)cc1
inactive: [1] | [2] | [3] | [4] | [17] | [13] | [5] | [6] | [9] | [10]

Nc1ccn([C@@H]2O[C@H](CO)[C@@H](O)[C@H]2O)c(=O)n1
active: [1] 0.657 µM | [11] 2.61 µM | [4] 3.29 µM | [17] 0.329 µM | [14] 0.329 µM
inactive: [13] | [5] | [8]

COc1cc2nccc(Oc3ccc(NC(=O)Nc4cc(C)on4)c(Cl)c3)c2cc1OC
inactive: [3] | [13]
active: [1] 18.5 µM | [11] 16.5 µM | [14] 18.5 µM | [10] 9.35 µM
